Consider 92 compounds from PubChem BioAssay AID2073 (Sanford-Burnham Center for Chemical Genomics, 2009).

Screen size: about 290,000 compounds; about 570 (0.2%) were called active. Another 1% or so got no clear call; they are omitted. No stated cut-off is given here; in the data, active means inhibition mostly above about 51% (no sharp cut-off); inconclusive means no clear call, values can overlap the other calls; inactive means mostly below about 53%. For the sample, actives were picked, then their nearest neighbours and some compounds at random.

In this test the target is Voltage-dependent N-type calcium channel subunit alpha-1B (Homo sapiens) (UniProt Q00975). Briefly: inhibitors of Mint1-CaV2.2 protein interaction, biochemical, HTRF (AID 2073). The settings on record: at 20 µM, stronger effect = higher value. A general note: TR-FRET usually uses a lanthanide donor and a delayed reading to cut background.
Sequence of Voltage-dependent N-type calcium channel subunit alpha-1B (Homo sapiens) (Q00975 whole entry, looked up): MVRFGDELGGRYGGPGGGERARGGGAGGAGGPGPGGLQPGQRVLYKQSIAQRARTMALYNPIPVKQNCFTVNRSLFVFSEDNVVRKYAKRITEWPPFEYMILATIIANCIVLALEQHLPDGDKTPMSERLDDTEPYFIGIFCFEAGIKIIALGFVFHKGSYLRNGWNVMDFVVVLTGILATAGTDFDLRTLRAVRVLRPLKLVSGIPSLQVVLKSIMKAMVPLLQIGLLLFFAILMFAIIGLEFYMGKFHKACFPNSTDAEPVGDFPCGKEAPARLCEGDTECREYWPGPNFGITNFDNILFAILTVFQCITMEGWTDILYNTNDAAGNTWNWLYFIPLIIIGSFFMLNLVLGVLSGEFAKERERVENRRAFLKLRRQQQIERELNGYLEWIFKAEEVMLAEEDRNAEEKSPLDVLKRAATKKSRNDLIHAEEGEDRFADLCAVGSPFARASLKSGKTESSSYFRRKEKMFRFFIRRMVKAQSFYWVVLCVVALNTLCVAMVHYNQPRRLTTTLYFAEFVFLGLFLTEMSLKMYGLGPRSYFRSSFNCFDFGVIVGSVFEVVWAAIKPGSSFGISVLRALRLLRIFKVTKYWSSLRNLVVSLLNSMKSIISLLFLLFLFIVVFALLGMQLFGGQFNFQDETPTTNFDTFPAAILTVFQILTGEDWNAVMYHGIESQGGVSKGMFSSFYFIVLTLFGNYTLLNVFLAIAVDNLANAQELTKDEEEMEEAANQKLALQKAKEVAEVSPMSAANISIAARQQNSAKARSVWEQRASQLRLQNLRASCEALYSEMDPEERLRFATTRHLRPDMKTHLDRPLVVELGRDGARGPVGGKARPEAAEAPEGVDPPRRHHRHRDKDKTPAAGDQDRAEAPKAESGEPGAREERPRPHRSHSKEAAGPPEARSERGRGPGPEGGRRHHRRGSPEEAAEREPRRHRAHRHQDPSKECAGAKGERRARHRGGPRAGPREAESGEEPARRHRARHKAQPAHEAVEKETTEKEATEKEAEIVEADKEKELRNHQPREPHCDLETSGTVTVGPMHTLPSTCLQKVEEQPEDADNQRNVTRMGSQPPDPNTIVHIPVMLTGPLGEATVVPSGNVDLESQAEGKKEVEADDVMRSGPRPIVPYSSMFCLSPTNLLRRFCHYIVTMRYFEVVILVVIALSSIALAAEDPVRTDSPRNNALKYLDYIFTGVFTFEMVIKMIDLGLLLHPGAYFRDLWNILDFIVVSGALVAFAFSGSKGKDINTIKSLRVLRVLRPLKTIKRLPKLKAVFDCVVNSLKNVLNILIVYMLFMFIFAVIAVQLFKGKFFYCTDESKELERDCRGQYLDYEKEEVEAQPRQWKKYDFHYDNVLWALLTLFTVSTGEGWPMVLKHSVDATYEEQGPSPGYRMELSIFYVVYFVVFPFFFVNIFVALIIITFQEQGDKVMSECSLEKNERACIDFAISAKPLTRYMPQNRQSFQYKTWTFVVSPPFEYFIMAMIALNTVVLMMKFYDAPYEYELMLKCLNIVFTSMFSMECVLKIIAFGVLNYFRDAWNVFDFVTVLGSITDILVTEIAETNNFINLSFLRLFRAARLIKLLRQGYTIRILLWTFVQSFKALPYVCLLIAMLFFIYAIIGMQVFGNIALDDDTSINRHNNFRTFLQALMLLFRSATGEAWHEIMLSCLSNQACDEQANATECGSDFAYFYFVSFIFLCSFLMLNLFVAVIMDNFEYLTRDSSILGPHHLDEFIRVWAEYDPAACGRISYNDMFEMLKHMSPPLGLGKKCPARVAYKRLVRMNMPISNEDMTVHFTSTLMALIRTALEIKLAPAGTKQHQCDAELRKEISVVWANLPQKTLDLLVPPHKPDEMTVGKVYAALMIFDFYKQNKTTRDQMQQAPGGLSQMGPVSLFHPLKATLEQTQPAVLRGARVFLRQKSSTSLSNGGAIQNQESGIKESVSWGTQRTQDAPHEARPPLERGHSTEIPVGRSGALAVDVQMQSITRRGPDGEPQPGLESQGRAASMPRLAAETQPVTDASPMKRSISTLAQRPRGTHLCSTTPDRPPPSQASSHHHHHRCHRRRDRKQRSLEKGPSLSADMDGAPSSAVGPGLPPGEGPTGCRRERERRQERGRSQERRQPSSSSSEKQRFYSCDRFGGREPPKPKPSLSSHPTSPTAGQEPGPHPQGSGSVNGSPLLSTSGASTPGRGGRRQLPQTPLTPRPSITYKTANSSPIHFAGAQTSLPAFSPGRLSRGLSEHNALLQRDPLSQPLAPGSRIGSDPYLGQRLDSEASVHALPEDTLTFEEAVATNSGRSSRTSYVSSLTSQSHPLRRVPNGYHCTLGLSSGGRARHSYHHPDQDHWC
The mark [1] stands for this setting: measured here: average of repeat tests.

For orientation: inhibition means the change of the read-out against control, counted positive when it falls. With `CN(CCOc1ccc(Cl)cc1)Cc1cccc(S(=O)(=O)N(C)C)c1`, the inhibition is -2.1% (inactive).
On to `Cc1ccc(C)c(N2CCN(C(=O)c3ccc4nc(-c5ccco5)c(-c5ccco5)nc4c3)CC2)c1`, for which the inhibition is 56.6% (inactive). For the same compound, the inhibition under setting [1] was 15.5%.
As for `O=C(CC1NCCNC1=O)Nc1cccc([N+](=O)[O-])c1` (stereo unspecified), the inhibition was -6.8% (inactive).
As for `Cc1cc(C)c2nc(-c3cccnc3)cc(C(=O)Nc3ccc(S(=O)(=O)Nc4onc(C)c4C)cc3)c2c1`, the inhibition is 31.4% (inactive).
As for `Cc1cc(-c2csc(NC(=O)c3ccc(C#N)cc3)n2)c(C)n1Cc1ccco1`, the inhibition was 74% (active).
Same read-out and setting: the value for `O=C1NC(=O)/C(=C\c2ccc(N3CCOCC3)o2)N1` was 71.7% (active).
With `COc1ccc(NC(=O)c2cc3c(CO)cnc(C)c3oc2=Nc2cccc(C)c2)c(OC)c1`, the inhibition is 10.6% (inactive).
On the same count and under the same terms, the value for `COc1ccccc1CN(C)C(=O)c1cnc(C)cn1` was 5.7% (inactive); that for `Fc1ccccc1Nc1nc2c(s1)CCc1ccccc1-2` was 94.8% (active).
Regarding `COc1cccc(/C=C(/CC(=O)Nc2ccc(N3CCOCC3)cc2)c2nc3ccccc3s2)c1`, the inhibition was 59.9% (active).
With `O=C(NCc1ccccc1)c1ccc2nc(-c3ccco3)c(-c3ccco3)nc2c1`, the inhibition is 55.4% (inactive). In addition, the inhibition under setting [1] worked out at 20.4%.
On to `CCCN1CCC(=O)N([C@H](CO)c2ccccc2)CC1`, for which the inhibition is 5.6% (inactive).
`NC(=S)n1[nH]c(-c2ccc([N+](=O)[O-])cc2)c(N=Nc2ccc(O)cc2)c1=O`: the inhibition is -5.9% (inactive).
As for `CC(=O)Nc1ccc(C(=O)Nc2ccc(S(=O)(=O)N3CCOCC3)cc2)cc1`, the inhibition is -1.1% (inactive).
`Cc1nc2cc(NC(=O)N3CCN(c4ccccn4)CC3)ccc2o1`: the inhibition is 0% (inactive).
On to `CCCCCCCNC(=O)CC(NS(=O)(=O)c1ccc(NC(C)=O)cc1)C(C)C` (stereo unspecified), for which the inhibition is 1.5% (inactive).
Same read-out and setting: for `O=C(O)c1cc(-c2ccco2)nc2ccccc12` the value was -11.5% (inactive).
With `COc1ccc(/C=C/C(=O)N/C(=C\c2ccco2)C(=O)NCCc2nc3ccccc3[nH]2)cc1`, the inhibition is 4.5% (inactive).
Same read-out and setting: for `OC[C@@H]1CCCN1Cc1cn(-c2ccccc2)nc1-c1ccc2c(c1)OCO2` the value was 8.1% (inactive).
Still for that read-out and setting: the value for `CC(C)Oc1ccc(/C=C/C(=O)NCC2COc3ccccc3O2)cc1` (stereo unspecified) was -5% (inactive).
On the same count and under the same terms, the value for `C=CCn1c(SCC(=O)NCC2CCCO2)nc2scc(-c3ccco3)c2c1=O` (stereo unspecified) was 33% (inactive); that for `O=C(Nc1ncc2c(n1)CC(c1ccco1)CC2=O)c1ccccc1` (stereo unspecified) was 33.5% (inactive); that for `CCc1ccc(NC(=O)Cn2nnc(C(=O)NCc3cccs3)c2N)cc1` was 26.5% (inactive).
Turning to `COC(=O)c1ccc(OCCOc2ccccc2C)cc1`, the inhibition was 26.5% (inactive).
Consider `Cc1ccc(-n2c(=O)c3cc4c(=O)n(-c5ccc(C)c(C)c5)c(=O)c4c(C(=O)c4ccc(C(=O)O)cc4)c3c2=O)cc1C`, for which the inhibition is 85% (active).
Take `Cc1[nH]c2ccccc2c1/C=N/Nc1nncn1N`: the inhibition is -14.7% (inactive).
On to `Cc1ccccc1NC(=O)c1c(C)[nH]c(=S)c(C#N)c1-c1ccco1`, for which the inhibition is 50.9% (active).
Regarding `Cc1oc(-c2ccccc2Cl)nc1CS(=O)CC(=O)NCc1ccco1` (stereo unspecified), the inhibition is 19.1% (inactive).
Turning to `O=C(O)C=C1CCN(c2ncc(C(F)(F)F)cc2Cl)CC1`, the inhibition is 13.7% (inactive).
As to `O=c1[nH]cnc(O)c1N=Nc1ccccc1`, the inhibition is -0.9% (inactive).
As to `O=C(OCc1cc(=O)n2c(n1)sc1ccccc12)c1ccc(O)cc1`, the inhibition was 30.3% (inactive).
`Nc1ccc2c(c1)C/C(=C/c1ccco1)C2=O`: the inhibition was 87.9% (active).
Same read-out and setting: the value for `CCCCCCn1c(=O)[nH]c2nc3cc(N)c(C)cc3nc2c1=O` was 4.4% (inactive).
On to `C=CCN=C(NC#N)SCC(=O)NCc1ccccc1`, for which the inhibition is 2.2% (inactive).
Turning to `Cc1cc(C(=O)COC(=O)Cn2c(C(F)(F)F)nc3ccccc32)c(C)n1Cc1ccco1`, the inhibition is 1.6% (inactive).
For the compound `COc1ccccc1NC(=O)c1c(NC(=O)CCC(=O)O)sc2c1CCCCC2`, the inhibition was 25% (inactive).
In the case of `COc1ccccc1N(CC(=O)N(CC(C)C)CC(C)C)S(=O)(=O)c1cccs1`, the inhibition is -4.4% (inactive).
As for `O=C(NCCCN1CCOCC1)c1sc2cc(Cl)ccc2c1Cl`, the inhibition was -10.3% (inactive).
Consider `CN(C)c1cccc(C(=O)OCC(=O)NC2CCCC2)c1`, for which the inhibition is 2.1% (inactive).
As to `Oc1c(/C=C/C=C/C=Nc2ccccc2)sc(=S)n1Cc1ccccc1`, the inhibition is 50.6% (active).
As for `CC(/C=N/NC(=O)c1cc(-c2ccc(Cl)cc2)nc2ccccc12)=C\c1ccco1`, the inhibition is 37.8% (inactive).
On to `N/C(Cc1ccc(Cl)c(Cl)c1)=N\OC(=O)c1ccc(Br)o1`, for which the inhibition is 5.1% (inactive).
On the same count and under the same terms, the value for `CC(=O)Nc1ccc(S(=O)(=O)N2CCN(S(=O)(=O)N3CCOCC3)CC2)cc1` was -2.3% (inactive); that for `O=c1cc2oc3cc(O)c(O)cc3c(-c3ccccc3O)c-2cc1O` was 68.3% (active).
Take `COCC(=O)NNC(=O)c1ccccc1OC`: the inhibition was -3.5% (inactive).
For the compound `Fc1ccc(Nc2nc3ccccc3s2)cc1`, the inhibition was 3.5% (inactive).
`CN(C(=S)Nc1ccc(Oc2ccccc2)cc1)c1ccc(O)cc1`: the inhibition was 11% (inactive).
On to `O=C1CCC/C(=N/NC(=O)c2sc3ccccc3c2Cl)C1`, for which the inhibition was 8.3% (inactive).
The same measure, in the same setting: for `CN1CCN(C(=O)CN(c2cc(C(F)(F)F)ccc2Cl)S(C)(=O)=O)CC1` the value was -10.8% (inactive).
Still for that read-out and setting: for `CC(C)CCN(C)C1CCN(S(=O)(=O)c2cccc(C(F)(F)F)c2)CC1` the value was 12.2% (inactive); for `Cc1nc2c(c(=O)n1Cc1ccccc1Cl)c1nc3ccccc3nc1n2Cc1ccco1`, 38.1% (inactive).
On the same count and under the same terms, the value for `CCOC(=O)c1ccc(N2C(=O)CC(C(=O)OC)=C2C)cc1` was 3.2% (inactive); that for `C(=C\c1ccco1)/c1nc2ccccc2[nH]1` was 65.6% (active).
Take `Cc1ccccc1NC(=S)NCc1cccs1`: the inhibition is 5.6% (inactive).
For the compound `Cc1ccc(N=c2sc(C)c(C)n2C)cc1`, the inhibition is -35.3% (inactive).
On the same count and under the same terms, for `Cc1[nH]n(-c2ccccc2)c(=O)c1C=Nc1ccc(S(N)(=O)=O)cc1` the value was 0.1% (inactive); for `COc1ccc(-c2nnc(SCC(=O)NC(=O)NCc3ccco3)o2)cc1`, -1.1% (inactive); for `CCN(C(=O)COC(=O)c1c(C)nn(-c2ccccc2)c1C)C1CCS(=O)(=O)C1` (stereo unspecified), 6.4% (inactive).
On to `COCC(=O)N(Cc1nc2sc(C)c(C)c2c(=O)[nH]1)C1CCCCC1`, for which the inhibition is 4.2% (inactive).
Consider `COc1ccc(CNC(=O)COc2cc(=O)n(C)c3ccccc23)cc1`, for which the inhibition is 13.2% (inactive).
As to `COc1cccc(NS(=O)(=O)c2ccc3c(c2)C2C=CCC2C(c2ccc(C(=O)O)cc2)N3)c1` (stereo unspecified), the inhibition is 56.4% (active). Further, under setting [1], the inhibition came to 55%.
Take `Cc1ccc(C(=O)NCCSc2ccccc2)cc1S(=O)(=O)Nc1ccccc1`: the inhibition is -1.8% (inactive).
Same read-out and setting: the value for `CC(/C=N/NC(=O)c1cc(-c2ccccc2)nc2ccccc12)=C\c1ccco1` was 52.6% (active); that for `COc1ccc(-c2nnc(SCC(=O)NCc3cccs3)n2C(C)C)cc1` was -14.7% (inactive); that for `Cn1c(=O)c(C(=O)COC(=O)c2cc(-c3ccccc3)nc3ccccc23)c(N)n(Cc2ccccc2)c1=O` was 26.2% (inactive).
Turning to `Cc1ccc(CNC(=O)CN2C(=O)NC(C)(c3ccccc3Cl)C2=O)cc1` (stereo unspecified), the inhibition was 6.8% (inactive).
The same measure, in the same setting: the value for `COC(=O)C1C(=O)NC(SC)=C(C#N)C1c1ccccc1F` (stereo unspecified) was 8% (inactive); that for `N#Cc1c(C(F)(F)F)cc(C2CC2)[nH]c1=O` was 6.1% (inactive).
Regarding `O=C(CN1CCOCC1)Nc1cccc(S(=O)(=O)N2CCCCCC2)c1`, the inhibition was -5.9% (inactive).
In the case of `COc1cccc(C(=O)NC2CC3CCCC(C2)N3CC(=O)Nc2ccc(N(C)C)cc2)c1` (stereo unspecified), the inhibition is -12.2% (inactive).
For the compound `CC(C)CNC(=O)c1ccccc1Oc1ccccc1`, the inhibition was 3.1% (inactive).
For the compound `Cc1ccc(NC(=O)c2ccccc2)cc1`, the inhibition was -4.2% (inactive).
Take `Cc1cccc(COCC(Cc2ccccc2)N2CCN(C(=O)c3cccc(Cl)c3)CCC2=O)c1` (stereo unspecified): the inhibition was 1.7% (inactive).
Take `Fc1cccc2sc(Nc3nnc(-c4ccccc4)o3)nc12`: the inhibition is 38.5% (inactive).
For the compound `CSc1nc(C)cc(-n2cc(F)c(=O)[nH]c2=O)n1`, the inhibition was -1.3% (inactive).
Same read-out and setting: for `CC(=O)Nc1ccc(C(=O)/C=C/c2ccco2)cc1` the value was 30.9% (inactive); for `Cc1ccc(N2C(=O)C3C4CC(=O)C(c5ccccc54)C3C2=O)cc1C` (stereo unspecified), -1.5% (inactive).
With `COc1cccc(C(C(=O)NC(C)(C)C)N(C(=O)CCC(=O)Nc2cc(C)on2)C(C)(C)C)c1OC` (stereo unspecified), the inhibition is -7.6% (inactive).
For `COc1cccc(-c2nnc(Nc3nc4c(F)cccc4s3)o2)c1`, the inhibition was 43.9% (inactive).
On to `NC(=O)c1ccccc1NC(=O)CN1CCOCC1`, for which the inhibition is -0.5% (inactive).
Consider `N=C1S/C(=C\c2ccco2)C(=O)N1c1ccc2c(c1)OCO2`, for which the inhibition was 56% (active).
Same read-out and setting: the value for `CCc1nnc(N/N=C/c2c(Cl)cccc2Cl)n1N` was -7.9% (inactive); that for `Cc1sc(NC(=O)CN(Cc2ccc(F)cc2)C(=O)C(C)C)c(C(N)=O)c1C` was -9.6% (inactive).
For the compound `O=c1cc(O)c2sc(Nc3ccc(F)cc3)nc2[nH]1`, the inhibition is 63.2% (active).
In the case of `CNC(=O)c1c(C)[nH]c(=S)c(C#N)c1-c1ccco1`, the inhibition is -35.6% (inactive).
On to `Cc1c(Cl)sn(-c2ccc(Cl)cc2)c1=O`, for which the inhibition was 79.2% (active).
Take `CCC1Oc2ccc(C)cc2N(CC(=O)N(Cc2cccnc2)Cc2cccc(F)c2)C1=O` (stereo unspecified): the inhibition was -3.3% (inactive).
With `CCc1ccc(OCC(=O)NC(NC(=S)Nc2ccccc2C)C(Cl)(Cl)Cl)cc1` (stereo unspecified), the inhibition was -12.1% (inactive).
In the case of `COc1ccc(C(=O)Nc2ccc(CN3CCOCC3)cc2)cc1Br`, the inhibition was 3% (inactive).
As for `Cc1ccc(C(=O)c2ccccc2C(=O)OCC(=O)NC(C)(C)C)cc1`, the inhibition is -3.7% (inactive).
Regarding `COc1ccc(N2Cc3ccc(C(=O)N/N=C\c4ccc(O)cc4O)cc3C2)cc1`, the inhibition was 68.9% (inactive). The inhibition under setting [1] was 29.4%.
Take `Cc1nc2ncccn2c1-c1csc(Nc2ccc(O)cc2)n1`: the inhibition is 25% (inactive).
